In all, about 5,500 compounds went through this assay and about 2,000 (36%) were called active. Inconclusive results (about 18%) are left out. No stated cut-off is given here; in the data, active means normalized growth mostly below about 0.91 (no sharp cut-off); inconclusive means no clear call, values can overlap the other calls; inactive means mostly above about 0.92. The list shows a part of the results.
Test: chemical genetic growth profiling, strain panel (AID 1159580);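 further: tested at 20 µM; growth read once vehicle control cultures reached saturation at 30 °C; 1 = growth at the plate median or of vehicle wells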
Settings: growth OD

Measured: normalized growth

CCOC(=O)c1c(C)cc(OC)cc1O
active: S. cerevisiae deletion strains, locus YKR001C, strain vps1, stronger effect = lower value 0.842 | S. cerevisiae deletion strains, locus YLR113W, strain HOG1, stronger effect = lower value 0.835 | S. cerevisiae deletion strains, locus YLR262C, strain YPT6 (second series), stronger effect = lower value 0.731 | S. cerevisiae deletion strains, locus YLR320W, strain mms22, stronger effect = lower value 0.859 | S. cerevisiae deletion strains, locus YNL071W, strain lat1, stronger effect = lower value 0.795 | S. cerevisiae deletion strains, locus YNL307C, strain MCK1, stronger effect = lower value 0.734 | S. cerevisiae deletion strains, locus YOR184W, strain ser1, stronger effect = lower value 0.808 | S. cerevisiae deletion strains, locus YOR270C, strain vph1, stronger effect = lower value 0.727
inactive: S. cerevisiae deletion strains, locus YJR075W, strain HOC1, stronger effect = lower value 0.936 | S. cerevisiae deletion strains, locus YKL009W, strain mrt4, stronger effect = lower value 0.939 | S. cerevisiae deletion strains, locus YKL068W, stronger effect = lower value 0.956 | S. cerevisiae deletion strains, locus YKL085W, strain MDH1 (second series), stronger effect = lower value 0.946 | S. cerevisiae deletion strains, locus YKL085W, strain MDH1, stronger effect = lower value 0.946 | S. cerevisiae deletion strains, locus YKL160W, strain elf1, stronger effect = lower value 0.976 | S. cerevisiae deletion strains, locus YKL190W, strain CNB1, stronger effect = lower value 0.996 | S. cerevisiae deletion strains, locus YKR026C, strain gcn3, stronger effect = lower value 0.951 | S. cerevisiae deletion strains, locus YKR091W, strain srl3, stronger effect = lower value 0.971 | S. cerevisiae deletion strains, locus YLL001W, strain dnm1, stronger effect = lower value 0.962 | S. cerevisiae deletion strains, locus YLL026W, stronger effect = lower value 0.965 | S. cerevisiae deletion strains, locus YLL041C, strain sdh2, stronger effect = lower value 0.96 | S. cerevisiae deletion strains, locus YLR027C, strain aat2, stronger effect = lower value 0.963 | S. cerevisiae deletion strains, locus YLR039C, strain RIC1, stronger effect = lower value 0.872 | S. cerevisiae deletion strains, locus YLR058C, strain SHM2, stronger effect = lower value 0.993 | S. cerevisiae deletion strains, locus YLR102C, strain apc9, stronger effect = lower value 0.946 | S. cerevisiae deletion strains, locus YLR221C, strain rsa3, stronger effect = lower value 0.949 | S. cerevisiae deletion strains, locus YLR258W, strain gsy2, stronger effect = lower value 0.964 | S. cerevisiae deletion strains, locus YLR262C, strain YPT6, stronger effect = lower value 0.928 | S. cerevisiae deletion strains, locus YLR268W, strain sec22, stronger effect = lower value 0.958 | S. cerevisiae deletion strains, locus YLR330W, strain CHS5, stronger effect = lower value 1.01 | S. cerevisiae deletion strains, locus YLR342W, strain FKS1 (second series), stronger effect = lower value 0.971 | S. cerevisiae deletion strains, locus YLR342W, strain FKS1, stronger effect = lower value 0.984 | S. cerevisiae deletion strains, locus YLR357W, strain rsc2, stronger effect = lower value 0.969 | S. cerevisiae deletion strains, locus YLR370C, strain arc18, stronger effect = lower value 0.981 | S. cerevisiae deletion strains, locus YLR371W, strain rom2, stronger effect = lower value 0.962 | S. cerevisiae deletion strains, locus YLR384C, strain iki3, stronger effect = lower value 0.972 | S. cerevisiae deletion strains, locus YLR418C, strain cdc73, stronger effect = lower value 0.891 | S. cerevisiae deletion strains, locus YML016C, strain PPZ1, stronger effect = lower value 0.988 | S. cerevisiae deletion strains, locus YML032C, strain rad52, stronger effect = lower value 0.91 | S. cerevisiae deletion strains, locus YML120C, strain ndi1, stronger effect = lower value 0.972 | S. cerevisiae deletion strains, locus YML124C, strain tub3, stronger effect = lower value 0.947 | S. cerevisiae deletion strains, locus YMR058W, strain fet3, stronger effect = lower value 0.968 | S. cerevisiae deletion strains, locus YMR078C, strain ctf18, stronger effect = lower value 0.926 | S. cerevisiae deletion strains, locus YMR125W, strain sto1, stronger effect = lower value 1 | S. cerevisiae deletion strains, locus YMR129W, stronger effect = lower value 0.977 | S. cerevisiae deletion strains, locus YMR205C, strain PFK2, stronger effect = lower value 0.887 | S. cerevisiae deletion strains, locus YMR223W, strain ubp8, stronger effect = lower value 0.924 | S. cerevisiae deletion strains, locus YMR231W, strain pep5, stronger effect = lower value 0.985 | S. cerevisiae deletion strains, locus YMR263W, strain SAP30, stronger effect = lower value 0.985 | S. cerevisiae deletion strains, locus YMR307W, strain GAS1, stronger effect = lower value 0.996 | S. cerevisiae deletion strains, locus YNL067W, strain RPL9B, stronger effect = lower value 0.99 | S. cerevisiae deletion strains, locus YNL128W, strain TEP1, stronger effect = lower value 1.01 | S. cerevisiae deletion strains, locus YNL153C, strain GIM3, stronger effect = lower value 0.989 | S. cerevisiae deletion strains, locus YNL183C, strain NPR1, stronger effect = lower value 0.872 | S. cerevisiae deletion strains, locus YNL209W, strain ssb2, stronger effect = lower value 0.992 | S. cerevisiae deletion strains, locus YNL233W, strain BNI4, stronger effect = lower value 0.98 | S. cerevisiae deletion strains, locus YNL248C, strain rpa49, stronger effect = lower value 0.936 | S. cerevisiae deletion strains, locus YNL250W, strain rad50, stronger effect = lower value 0.963 | S. cerevisiae deletion strains, locus YNL271C, strain bni1, stronger effect = lower value 0.949 | S. cerevisiae deletion strains, locus YNL298W, strain CLA4, stronger effect = lower value 0.965 | S. cerevisiae deletion strains, locus YNL322C, strain KRE1 (second series), stronger effect = lower value 0.952 | S. cerevisiae deletion strains, locus YNL322C, strain KRE1, stronger effect = lower value 0.989 | S. cerevisiae deletion strains, locus YNR049C, strain mso1, stronger effect = lower value 0.967 | S. cerevisiae deletion strains, locus YNR052C, strain pop2, stronger effect = lower value 0.976 | S. cerevisiae deletion strains, locus YOL006C, strain TOP1, stronger effect = lower value 0.77 | S. cerevisiae deletion strains, locus YOL012C, strain htz1 0.775 | S. cerevisiae deletion strains, locus YOL147C, strain pex11, stronger effect = lower value 0.947 | S. cerevisiae deletion strains, locus YOR001W, strain rrp6, stronger effect = lower value 0.974 | S. cerevisiae deletion strains, locus YOR061W, strain CKA2, stronger effect = lower value 1 | S. cerevisiae deletion strains, locus YOR069W, strain VPS5, stronger effect = lower value 0.989 | S. cerevisiae deletion strains, locus YOR070C, strain gyp1, stronger effect = lower value 0.963 | S. cerevisiae deletion strains, locus YOR080W, strain dia2, stronger effect = lower value 0.997 | S. cerevisiae deletion strains, locus YOR083W, strain WHI5, stronger effect = lower value 0.955 | S. cerevisiae deletion strains, locus YOR106W, strain vam3, stronger effect = lower value 0.936 | S. cerevisiae deletion strains, locus YOR136W, strain idh2, stronger effect = lower value 0.955 | S. cerevisiae deletion strains, locus YOR144C, strain elg1, stronger effect = lower value 0.957 | S. cerevisiae deletion strains, locus YOR231W, strain MKK1, stronger effect = lower value 0.924 | S. cerevisiae deletion strains, locus YOR265W, strain rbl2, stronger effect = lower value 0.962 | S. cerevisiae deletion strains, locus YOR290C, strain snf2, stronger effect = lower value 0.929 | S. cerevisiae deletion strains, locus YOR316C, strain cot1, stronger effect = lower value 0.964 | S. cerevisiae deletion strains, locus YPL051W, strain arl3, stronger effect = lower value 0.96 | S. cerevisiae deletion strains, locus YPL055C, strain LGE1, stronger effect = lower value 0.972 | S. cerevisiae deletion strains, locus YPL078C, strain atp4, stronger effect = lower value 0.932 | S. cerevisiae deletion strains, locus YPL106C, strain sse1, stronger effect = lower value 1.02 | S. cerevisiae deletion strains, locus YPL240C, strain hsp82, stronger effect = lower value 0.987 | S. cerevisiae deletion strains, locus YPL241C, strain CIN2, stronger effect = lower value 0.991 | S. cerevisiae deletion strains, locus YPL256C, strain CLN2, stronger effect = lower value 0.866 | S. cerevisiae deletion strains, locus YPR119W, strain clb2, stronger effect = lower value 0.933 | S. cerevisiae deletion strains, locus YPR141C, strain kar3, stronger effect = lower value 0.946 | S. cerevisiae deletion strains, locus YPR163C, strain tif3, stronger effect = lower value 0.957 | S. cerevisiae deletion strains, locus YPR167C, strain met16, stronger effect = lower value 0.96 | S. cerevisiae deletion strains, strain wtn01, stronger effect = lower value 0.928 | S. cerevisiae strains, strain wild type, stronger effect = lower value 0.978
